From PubChem BioAssay (NCATS)
Results filed as inconclusive are left out. Calls of active or inactive are those of the source. Unless noted, calls follow the shape of the full dose curve.

Columns and labels:
[1] = molecular target: Androgen receptor (Homo sapiens) (UniProt P10275); assay: qHTS assay for small molecule agonists of androgen receptor signaling (AID 588515; active = well fitted curve in the direction sought with a large enough effect in the signal ratio, with a control signal flat; the % refers to the signal ratio; also: % is scaled to controls: 0 for no effect and ±100 for the full control effect); details: AR-UAS-bla HEK293, beta-lactamase ratio, agonist 16 h; activation: stronger effect = higher value
Chain of Androgen receptor (Homo sapiens) (P10275 whole entry, looked up): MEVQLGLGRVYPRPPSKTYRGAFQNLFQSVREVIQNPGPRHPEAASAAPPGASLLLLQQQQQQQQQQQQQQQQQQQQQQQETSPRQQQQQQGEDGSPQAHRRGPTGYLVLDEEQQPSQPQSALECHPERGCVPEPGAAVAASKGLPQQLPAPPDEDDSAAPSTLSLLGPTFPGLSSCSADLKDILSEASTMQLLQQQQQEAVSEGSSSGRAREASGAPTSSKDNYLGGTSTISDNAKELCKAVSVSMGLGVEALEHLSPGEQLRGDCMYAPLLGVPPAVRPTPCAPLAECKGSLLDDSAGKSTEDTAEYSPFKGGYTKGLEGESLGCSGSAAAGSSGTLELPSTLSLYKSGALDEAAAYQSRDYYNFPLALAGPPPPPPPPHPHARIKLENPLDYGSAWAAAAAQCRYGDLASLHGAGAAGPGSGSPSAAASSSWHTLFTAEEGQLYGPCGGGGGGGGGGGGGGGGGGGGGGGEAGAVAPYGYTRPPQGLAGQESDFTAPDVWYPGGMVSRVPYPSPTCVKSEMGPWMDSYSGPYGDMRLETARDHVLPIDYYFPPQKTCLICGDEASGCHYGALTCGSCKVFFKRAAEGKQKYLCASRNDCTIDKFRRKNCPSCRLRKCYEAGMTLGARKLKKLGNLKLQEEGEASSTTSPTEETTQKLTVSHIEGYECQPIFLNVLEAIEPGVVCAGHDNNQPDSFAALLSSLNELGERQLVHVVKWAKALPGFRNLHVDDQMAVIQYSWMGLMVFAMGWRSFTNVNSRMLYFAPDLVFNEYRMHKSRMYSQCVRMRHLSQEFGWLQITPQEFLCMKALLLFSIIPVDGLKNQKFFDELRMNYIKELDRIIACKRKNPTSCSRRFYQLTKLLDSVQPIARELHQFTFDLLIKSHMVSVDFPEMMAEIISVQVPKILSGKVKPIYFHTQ
Procedure, shortened: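 Stimulation of an AR-responsive β-lactamase reporter in GripTite HEK293 cells was measured after 16 h compound exposure at 37 °C, via CCF4 fluorescence after 2 h RT. EC50 from Hill fits, normalized to R1881 at 30 nM.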

[2] = molecular target: Androgen receptor (Homo sapiens) (UniProt P10275); assay: qHTS assay for small molecule antagonists of androgen receptor signaling (AID 588516; active = well fitted curve in the direction sought with a large enough effect in the signal ratio, with a control signal flat, not every such curve was filed as active; the % refers to the signal ratio; also: % is scaled to controls: 0 for no effect and ±100 for the full control effect)
Procedure, shortened: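 AR-UAS-bla GripTite HEK 293 cells (2000/well) treated with compound titrations plus 10 nM R1881 for 16 h at 37C. Beta-lactamase read by CCF4 FRET (460/530 nm); IC50 from Hill fits, normalized to R1881 and DMSO control wells.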

[3] = molecular target: Peroxisome proliferator-activated receptor gamma (Homo sapiens) (UniProt P37231); assay: qHTS assay for small molecule agonists of peroxisome proliferator-activated receptor gamma signaling (AID 588536; active = well fitted curve in the direction sought with a large enough effect in the signal ratio, with a control signal flat, not every such curve was filed as active; the % refers to the signal ratio;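 also: 0% = DMSO basal wells and 100% = rosiglitazone at 2 µM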)
Chain of Peroxisome proliferator-activated receptor gamma (Homo sapiens) (P37231 whole entry, looked up): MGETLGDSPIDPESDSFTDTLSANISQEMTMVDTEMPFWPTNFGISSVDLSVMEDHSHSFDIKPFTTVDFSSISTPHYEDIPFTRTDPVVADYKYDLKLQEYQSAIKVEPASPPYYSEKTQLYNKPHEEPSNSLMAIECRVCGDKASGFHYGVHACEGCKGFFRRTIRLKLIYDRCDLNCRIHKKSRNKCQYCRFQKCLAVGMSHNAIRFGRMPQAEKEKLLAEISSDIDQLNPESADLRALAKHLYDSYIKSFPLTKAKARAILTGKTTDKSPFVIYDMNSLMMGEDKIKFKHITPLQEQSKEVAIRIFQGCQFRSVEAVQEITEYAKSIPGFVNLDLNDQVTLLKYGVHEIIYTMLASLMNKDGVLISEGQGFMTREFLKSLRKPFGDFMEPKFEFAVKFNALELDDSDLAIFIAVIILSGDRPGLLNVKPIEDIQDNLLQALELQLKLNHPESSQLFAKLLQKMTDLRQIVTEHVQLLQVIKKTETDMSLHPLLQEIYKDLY
Procedure, shortened: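 This is an agonist-mode beta-lactamase reporter assay in HEK293 PPAR-gamma-UAS-bla cells with 1% charcoal/dextran FBS. Compound titrations ran 16 h at 37 C before CCF4 detection. EC50 and efficacy are Hill fits scaled to 2 uM rosiglitazone (100%) and DMSO basal.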

[4] = molecular target: Peroxisome proliferator-activated receptor gamma (Homo sapiens) (UniProt P37231); assay: qHTS assay for small molecule antagonists of peroxisome proliferator-activated receptor gamma signaling (AID 588537; active = well fitted inhibition curve with a large enough effect in the signal ratio, with a control signal flat, not every such curve was filed as active; the % refers to the signal ratio;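 also: reporter cells co-stimulated with 50 nM rosiglitazone agonist during compound treatment; % of control where 0% means no effect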)
Procedure, shortened: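 Read-out: CCF4 fluorescence (ex 405, em 460/530 nm) after 2 h at RT. Cells were HEK293 carrying a UAS-bla reporter and treated 16 h at 37 C with compound plus rosiglitazone (50 nM final). Normalized to rosiglitazone and DMSO.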

[5] = molecular target: Thyroid hormone receptor beta (Homo sapiens) (UniProt P10828); assay: qHTS assay for small molecule agonists of thyroid hormone receptor beta signaling (AID 588545)
Chain of Thyroid hormone receptor beta (Homo sapiens) (P10828 whole entry, looked up): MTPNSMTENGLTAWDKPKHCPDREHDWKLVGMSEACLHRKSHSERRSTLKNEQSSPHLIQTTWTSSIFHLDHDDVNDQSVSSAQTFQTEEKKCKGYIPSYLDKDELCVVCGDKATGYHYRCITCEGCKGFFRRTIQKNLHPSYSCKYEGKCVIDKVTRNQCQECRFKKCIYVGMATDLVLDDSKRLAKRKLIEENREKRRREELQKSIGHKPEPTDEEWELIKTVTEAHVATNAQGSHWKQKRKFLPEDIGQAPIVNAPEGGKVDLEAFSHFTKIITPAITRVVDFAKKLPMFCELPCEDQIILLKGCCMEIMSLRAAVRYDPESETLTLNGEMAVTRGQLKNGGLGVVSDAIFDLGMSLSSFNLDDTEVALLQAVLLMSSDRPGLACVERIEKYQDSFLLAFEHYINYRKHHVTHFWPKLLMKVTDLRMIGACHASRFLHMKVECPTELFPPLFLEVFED
Procedure, shortened: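 Cells (2500/well) were seeded, incubated 4 hrs at 37 C, dosed with a compound series, incubated 18 hrs, loaded with CCF4 dye for 2 hrs at RT, then read for fluorescence. Data were scaled between DMSO (0%) and 10 nM T3 (100%).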

[6] = qHTS assay for small molecule agonists of the antioxidant response element (ARE) signaling pathway measured by Nrf2-dependant transcriptional activity (AID 720636; active = well fitted activation curve with a large enough effect in the repeat runs;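 also: HepG2 cells with an ARE-driven luciferase reporter; % of control where 0% means no effect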)
Procedure, shortened: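 We exposed ARE-luc HepG2 cells, seeded in assay medium with 1% dialyzed FBS and allowed 6 hr to adhere, to test compounds overnight (16 hr, 37 C) before measuring luciferase with ONE-Glo.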

[7] = molecular target: Bile acid receptor (Homo sapiens) (UniProt Q96RI1); assay: qHTS assay for small molecule antagonists of farnesoid X receptor signaling (AID 588526); also: % is scaled to controls: 0 for no effect and ±100 for the full control effect
Chain of Bile acid receptor (Homo sapiens) (Q96RI1 whole entry, looked up): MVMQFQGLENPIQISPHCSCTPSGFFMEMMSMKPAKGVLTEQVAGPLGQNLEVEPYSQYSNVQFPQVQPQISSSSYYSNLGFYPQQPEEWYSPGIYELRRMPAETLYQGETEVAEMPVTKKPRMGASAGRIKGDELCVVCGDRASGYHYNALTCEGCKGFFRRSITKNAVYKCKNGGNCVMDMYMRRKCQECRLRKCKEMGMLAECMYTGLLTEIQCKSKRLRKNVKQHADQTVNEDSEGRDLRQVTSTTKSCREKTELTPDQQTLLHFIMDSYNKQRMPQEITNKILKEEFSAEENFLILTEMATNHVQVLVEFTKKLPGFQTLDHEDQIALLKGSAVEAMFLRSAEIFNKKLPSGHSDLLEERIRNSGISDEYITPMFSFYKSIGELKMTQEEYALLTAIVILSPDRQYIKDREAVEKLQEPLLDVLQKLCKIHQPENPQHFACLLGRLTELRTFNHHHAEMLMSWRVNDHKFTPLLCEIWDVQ
Procedure, shortened: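 Antagonist mode: titrated compounds tested against chenodeoxycholic acid stimulation (normalized to 50 uM CDCA and DMSO) in GeneBLAzer HEK293T cells for 16 h. Beta-lactamase read by CCF4 fluorescence; IC50 from Hill fits.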

[8] = molecular target: Vitamin D3 receptor (Homo sapiens) (UniProt P11473); assay: qHTS assay for small molecule antagonists of vitamin D receptor signaling (AID 588541);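 also: receptor activated by calcitriol during compound treatment; series mostly up to about 77 µM; % is scaled to controls: 0 for no effect and ±100 for the full control effect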
Chain of Vitamin D3 receptor (Homo sapiens) (P11473 whole entry, looked up): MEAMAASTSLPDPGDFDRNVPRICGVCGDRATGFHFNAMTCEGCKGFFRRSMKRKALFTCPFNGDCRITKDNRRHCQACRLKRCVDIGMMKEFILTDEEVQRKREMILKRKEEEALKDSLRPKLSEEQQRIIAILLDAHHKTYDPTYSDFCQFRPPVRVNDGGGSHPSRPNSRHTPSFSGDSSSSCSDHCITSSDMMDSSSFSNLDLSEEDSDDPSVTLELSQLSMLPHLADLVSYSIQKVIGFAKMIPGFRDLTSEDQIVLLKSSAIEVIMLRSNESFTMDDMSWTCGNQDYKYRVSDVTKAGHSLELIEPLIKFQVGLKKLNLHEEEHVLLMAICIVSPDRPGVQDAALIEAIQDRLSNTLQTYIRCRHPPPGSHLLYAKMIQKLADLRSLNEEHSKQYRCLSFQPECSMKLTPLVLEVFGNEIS
Procedure, shortened: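 VDR-UAS-bla HEK293T cells in 2% charcoal-stripped FBS were stimulated with 1-alpha,25-dihydroxyvitamin D3 (3 nM final) plus compound for 16 h at 37 C. The beta-lactamase CCF4 readout was normalized to 50 nM agonist and DMSO, and Hill fits gave IC50.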

[9] = molecular target: Thyroid hormone receptor beta (Homo sapiens) (UniProt P10828); assay: qHTS assay for small molecule antagonists of thyroid hormone receptor beta signaling (AID 588547; active = well fitted inhibition curve with a large enough effect in the signal ratio, with a control signal flat, not every such curve was filed as active; the % refers to the signal ratio); details: TR-UAS-bla HEK293, beta-lactamase ratio, antagonist mode, 18 h
Procedure, shortened: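 TR-UAS-bla GripTite HEK293 cells in 2% charcoal/dextran FBS medium; compounds 0.59 nM to 92 uM with T3 at 0.4nM final, 18 h at 37 C. Beta-lactamase read by CCF4 fluorescence (460/530 nm); Hill fits gave IC50 and efficacy.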

[10] = molecular target: Glucocorticoid receptor (Homo sapiens) (UniProt P04150); assay: qHTS assay for small molecule antagonists of glucocorticoid receptor signaling (AID 588533; active = well fitted inhibition curve with a large enough effect in the signal ratio, with a control signal flat, not every such curve was filed as active; the % refers to the signal ratio; also: % is scaled to controls: 0 for no effect and ±100 for the full control effect)
Chain of Glucocorticoid receptor (Homo sapiens) (P04150 whole entry, looked up): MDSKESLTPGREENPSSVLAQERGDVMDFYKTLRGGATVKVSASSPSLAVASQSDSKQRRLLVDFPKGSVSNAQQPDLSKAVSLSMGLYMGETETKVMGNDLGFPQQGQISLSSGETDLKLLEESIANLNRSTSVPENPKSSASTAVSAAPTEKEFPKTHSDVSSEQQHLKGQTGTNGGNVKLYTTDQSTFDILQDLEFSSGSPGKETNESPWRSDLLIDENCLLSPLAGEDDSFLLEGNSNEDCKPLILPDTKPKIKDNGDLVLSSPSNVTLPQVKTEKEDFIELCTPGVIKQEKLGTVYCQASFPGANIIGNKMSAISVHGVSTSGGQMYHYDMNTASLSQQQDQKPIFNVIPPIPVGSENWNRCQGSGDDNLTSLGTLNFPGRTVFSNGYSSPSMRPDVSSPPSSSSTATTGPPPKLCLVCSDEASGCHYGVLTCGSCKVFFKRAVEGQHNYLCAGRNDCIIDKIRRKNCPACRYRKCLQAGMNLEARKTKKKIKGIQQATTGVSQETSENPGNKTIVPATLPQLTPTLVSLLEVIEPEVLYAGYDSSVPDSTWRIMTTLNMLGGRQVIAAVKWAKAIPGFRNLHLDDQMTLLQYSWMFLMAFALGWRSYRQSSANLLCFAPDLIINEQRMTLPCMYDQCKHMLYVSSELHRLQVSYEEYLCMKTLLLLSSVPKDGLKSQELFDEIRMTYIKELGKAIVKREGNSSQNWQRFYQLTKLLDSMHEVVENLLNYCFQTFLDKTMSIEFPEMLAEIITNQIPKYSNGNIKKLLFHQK
Procedure, shortened: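 Antagonist-mode qHTS: compound titrations added to GRE-bla HeLa cells, then dexamethasone 2 nM final; 18 h, 37 C. CCF4 FRET fluorescence normalized to dexamethasone and DMSO; IC50 from Hill fit.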

[11] = qHTS assay for small molecule agonists of the antioxidant response element (ARE) signaling pathway (AID 651741; active = well fitted activation curve with a large enough effect in the signal ratio; the % refers to the signal ratio; also: potency is read from the fitted curve at half-maximal effect; as to activation: % of control where 0% means no effect)
Procedure, shortened: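 HepG2 ARE-bla reporter cells, 2,000/well; 5 h settle at 37 C/5% CO2; compound pin transfer (23 nL, DMSO); 16 h at 37 C; LiveBLAzer B/G FRET substrate, 2 h RT; fluorescence intensity read.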

[12] = molecular target: Glucocorticoid receptor (Homo sapiens) (UniProt P04150); assay: qHTS assay for small molecule agonists of glucocorticoid receptor signaling (AID 588532; active = well fitted curve in the direction sought with a large enough effect in the signal ratio, with a control signal flat; the % refers to the signal ratio;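 also: 100% = dexamethasone at 0.1 µM and 0% = DMSO only wells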); details: HeLa MMTV-bla, beta-lactamase ratio, agonist, 18 h; stronger effect = higher value; percent of dexamethasone control, DMSO zero
Procedure, shortened: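 Cells were plated and rested 3-5 h at 37 C, compounds were added in titration and incubated 18 h, then CCF4 substrate was loaded for 2 h at RT before reading blue/green fluorescence. EC50 came from Hill-equation fitting.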

N[C@@H]1[C@@H](O)[C@H](O)[C@@H](CO)O[C@H]1O
inactive: activation [1] 9.13% | outcome [2] | outcome [3] | Potency [4] | Potency [5] | Potency [6]

NNS(=O)(=O)c1ccc(Oc2ccc(S(=O)(=O)NN)cc2)cc1
inactive: Potency [7] | outcome [3] | Potency [8] | Potency [5] | activity change % (negative = inhibition) [9] -2.89%

OC1CCC(C2CCCCC2)CC1 (centres undefined)
inactive: Potency [7] | Potency [10] | outcome [3] | Potency [4] | Potency [8] | Potency [5] | activity change % (negative = inhibition) [9] 4.98% | Potency [11] | Potency [6]

CCCCCC1CCC(=O)O1 (centres undefined)
inactive: Potency [7] | activation [12] -5.15% | Potency [10] | Potency [5]

CCCCOC(=O)/C=C\C(=O)OCCCC
inactive: Potency [7] | activation [12] -13.3% | Potency [10] | Potency [8] | Potency [5] | activity change % (negative = inhibition) [9] 17.7% | Potency [6]

O=C(Cl)c1cc(Cl)cc(Cl)c1
inactive: activation [12] -2.63% | Potency [10] | outcome [3] | Potency [4] | Potency [8] | Potency [5] | activity change % (negative = inhibition) [9] -10.7% | Potency [6]

Nc1c(N=Nc2ccc(S(=O)(=O)CCOS(=O)(=O)O)cc2)c(S(=O)(=O)O)cc2cc(S(=O)(=O)O)c(N=Nc3ccc(S(=O)(=O)CCOS(=O)(=O)O)cc3)c(O)c12
inactive: activation [1] 7.7% | Potency [7] | Potency [8] | activity change % (negative = inhibition) [9] -6.2% | Potency [6]
active: Potency [11] 30.6 µM

OCC(CO)(CO)COCC(CO)(CO)CO
inactive: Potency [7] | outcome [3] | Potency [4] | Potency [8] | Potency [5] | activity change % (negative = inhibition) [9] -4.48% | Potency [11] | Potency [6]

Cc1ccc(S(=O)(=O)N=C=O)cc1
inactive: activation [12] 20.2% | Potency [10] | outcome [3] | Potency [4] | Potency [8] | Potency [5] | activity change % (negative = inhibition) [9] 8.97% | Potency [11]

CCCCC(CC)C(=O)OCCOCCOCCOC(=O)C(CC)CCCC (centres undefined)
inactive: activation [1] 6.77% | outcome [2] | activation [12] -10% | Potency [10] | outcome [3] | Potency [4] | Potency [8] | activity change % (negative = inhibition) [9] 12.7% | Potency [11] | Potency [6]

Cn1c(=O)[nH]c(=O)n(C2CCCCC2)c1=O
inactive: outcome [2] | Potency [7] | activation [12] 12.5% | Potency [10] | outcome [3] | Potency [8] | Potency [5] | activity change % (negative = inhibition) [9] 4.13% | Potency [6]

CC(C)O.CC(C)O.CC(C)O.CC(C)O.[Ti]
inactive: Potency [7] | outcome [3] | Potency [4] | Potency [8] | activity change % (negative = inhibition) [9] -6.47% | Potency [11]

CC(=O)/C=C/C1C(C)=CCCC1(C)C (centres undefined)
inactive: Potency [7] | outcome [3] | Potency [4] | Potency [8] | Potency [5] | activity change % (negative = inhibition) [9] 5.94% | Potency [11] | Potency [6]

O=C1CCCC/C=C/CCCCCCCCCO1
inactive: activation [1] 0.71% | outcome [2] | activation [12] -15.4% | Potency [10] | outcome [3] | Potency [4] | Potency [8] | Potency [5] | activity change % (negative = inhibition) [9] -13.1% | Potency [11]

CCSC(=O)N(CC(C)C)CC(C)C
inactive: activation [1] 3.31% | outcome [2] | activation [12] -2.35% | outcome [3] | Potency [8] | Potency [5] | Potency [11] | Potency [6]

CC(C)(C)C(O)/C(=C\c1ccc(Cl)cc1)n1cncn1 (centres undefined)
inactive: activation [1] -3.93% | outcome [2] | activation [12] 0.903% | Potency [10] | outcome [3] | Potency [4] | Potency [8] | Potency [5] | Potency [6]

CCCCCCCCCCCCCCC(=O)OC
inactive: outcome [2] | Potency [7] | activation [12] -1.65% | Potency [10] | outcome [3] | Potency [4] | Potency [8] | Potency [11]
